# Source: PubChem BioAssay (several laboratories)
# BoNT F protease: BoNT F light chain protease inhibition. inhibition, % at 10 µM. Multiplex microsphere protease cleavage assay, flow cytometry. actives 0.22% (n = 360,000). AID 588497; in the data active = inhibition above about 35%, passing the limit was not always enough; inconclusive = no clear call, values can overlap the other calls; note: plate controls were buffer without enzyme for full effect and enzyme alone for no effect
# Anthrax LF inh2: inhibitors of Bacillus anthracis lethal factor protease; multiplex microsphere protease cleavage assay, LF; inhibition, % at 10 µM; actives 0.12% (n = 360,000); note: plate controls were buffer without enzyme for full effect and enzyme alone for no effect
# Mtb FBA inh: inhibitors of M. tuberculosis fructose-bisphosphate aldolase | P9WQA3 | purified M. tuberculosis FBA, fluorescence read-out | actives 2.3% (n = 360,000) | inhibition, % at 1 µM; in the data active = inhibition above about 27%;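 note: 0% = vehicle and 100% = reference inhibitor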
# Target sequence (P9WQA3 whole entry, looked up): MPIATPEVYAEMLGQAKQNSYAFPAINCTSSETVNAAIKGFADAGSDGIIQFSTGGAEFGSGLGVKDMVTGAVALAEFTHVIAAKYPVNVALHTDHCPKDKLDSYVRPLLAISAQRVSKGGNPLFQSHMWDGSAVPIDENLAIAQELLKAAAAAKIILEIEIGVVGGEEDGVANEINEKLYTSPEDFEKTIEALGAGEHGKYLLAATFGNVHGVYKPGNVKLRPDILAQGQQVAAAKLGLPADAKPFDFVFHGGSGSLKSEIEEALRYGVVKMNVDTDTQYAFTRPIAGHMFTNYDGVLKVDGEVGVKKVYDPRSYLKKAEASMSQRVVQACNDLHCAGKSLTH
# BoNT A protease: inhibitors of Botulinum neurotoxin A light chain protease | actives 0.17% (n = 360,000) | inhibition, % at 10 µM | multiplex microsphere protease substrate cleavage, flow cytometry | AID 588499; note: plate controls were buffer without enzyme for full effect and enzyme alone for no effect
# GDH-TPI counter: counter-screen for M. tuberculosis FBA inhibitors: GDH-TPI coupled enzymes; GDH-TPI coupled enzyme counterscreen, NADH absorbance; inhibition, % at 4.8 µM; actives 1.2% (n = 360,000); AID 588335; in the data active = inhibition above about 30%;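 note: 0% = DMSO wells and 100% = wells lacking the enzyme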
# Bead autofluor: compound fluorescence in toxin protease inhibitor counterscreen; compound autofluorescence counterscreen, microsphere flow cytometry; stronger effect = higher value; fluorescence intensity (concentration not given with the values); actives 3.1% (n = 360,000); AID 624483; in the data active = fluorescence intensity above about 16000; inconclusive = no clear call, values can overlap the other calls
# Starred values were filed as active, the others as inactive; u = inconclusive; x = no result shown; + = active, no number; ! = a repeat was not active. An excerpt weighted towards active compounds, which were near 6.7% of everything screened. Cut-off read from the data, not from the text of the source, unless noted: active = inhibition above about 30%; inconclusive = no clear call, values can overlap the other calls; inactive = below that.
SMILES,BoNT F protease,Anthrax LF inh2,Mtb FBA inh,BoNT A protease,GDH-TPI counter,Bead autofluor
CCOCCCn1c(=S)[nH]c2cc(C(=O)N3CCN(C4CCCCC4)CC3)ccc2c1=O,2.1,0.3,2.6,0.3,9.6,5822
Cc1ccnc(NC(=O)CCCOc2cc(=O)n(C)c3ccccc23)c1,-3.9,-10.1,-2.0,u,4.3,21080*!
CC1(C)CC2CC(C)(CN2C(=O)COc2cccc3ccccc23)C1 (stereo unspecified),9.3,-4.8,3.8,-0.2,12.0,4834
CCN1CCN(Cc2cc(Br)cc(OC)c2O)CC1,-0.5,1.6,4.3,0.1,1.9,22198*
O=C(C[C@H]1C/C=C\C[C@H](Cc2ccc(F)cc2)C(=O)OCCNC1=O)NCCO,-4.8,-1.0,-0.1,-0.1,4.8,3431
C=CCn1c(O)c(N=NC(=S)Nc2ccccc2F)c2ccccc21,-7.4,-1.2,-8.6,8.2,11.1,4227
Cc1noc(C)c1C(=O)N1CCN(CCc2ccccc2)CC1,-6.4,-1.3,-2.2,u,0.7,24658*
O=S(=O)(c1ccc2c(c1)OCCO2)N1CCC(c2nc3ccccc3[nH]2)CC1,3.0,-0.2,0.9,2.7,-8.9,22441*
COc1ccc(C2=NN(C(C)=O)CC2c2cccc([N+](=O)[O-])c2)cc1 (stereo unspecified),-4.3,-0.1,-0.7,-1.2,1.7,4417
Cn1cnnc1SCC(=O)N1N=C2/C(=C/c3ccco3)CCCC2C1c1ccco1 (stereo unspecified),1.6,-3.3,0.0,0.7,18.6,2758
CCOc1ccc2nc(SCC(=O)NCc3ccccc3OC)[nH]c2c1,-29.3,1.6,-0.5,-0.1,8.4,3724
COC(=O)CNC(=O)c1ccc(=O)oc1,-2.3,-8.4,9.1,0.6,63.3*,5248
COc1ccc(-c2cnnc(N/N=C/c3ccc(O)c(OC)c3)n2)cc1,2.6,-3.6,-1.4,0.3,54.6*,1999
O=C(Nc1ncc2c(n1)-c1ccccc1CC2)C1CC1,-0.3,2.0,0.8,-0.7,-2.5,4819
CNC(=O)NC(=O)CSc1nnc(-c2ccco2)n1-c1ccccc1,8.4,-11.3,1.6,-4.2,0.5,3825
CN(c1ccccc1)S(=O)(=O)c1cccc(NC(=O)c2cccc(C#N)c2)c1,-3.6,1.2,-1.4,1.4,0.0,8943
O=C(CN1CCCC1)N/N=C/c1ccc(-c2cccc(Cl)c2)o1,-0.7,-2.5,0.5,0.1,31.9*,3199
CCOC(=O)C1=C(c2ccccc2)NC(SCC(N)=O)=C(C#N)C1c1cccnc1 (stereo unspecified),3.6,-1.7,-0.1,2.7,-3.8,19434*
CCOc1cc(/C=N/NC(=O)c2cc(-c3cccc(OC)c3)nc3ccccc23)ccc1O,5.0,-3.4,0.0,-0.2,36.9*,6533
CC(C)CN1CCC(=O)N([C@H](CSc2ccc(Br)cc2)c2ccccc2)CC1,-13.4,2.6,1.0,-0.1,10.3,3286
O=C(NCC1CCCO1)c1ccc(NC(=O)C2CCCCC2C(=O)O)cc1 (stereo unspecified),u,-3.9,2.9,1.0,4.0,4570
O=C(CN(CCc1ccccc1)C(=O)CN1C(=O)COc2ccccc21)NCc1ccco1,2.4,-0.2,-0.9,0.6,0.6,23028*
CC(NC(=O)c1cccc(F)c1)C(c1cccs1)N1CCN(C)CC1 (stereo unspecified),-4.9,0.8,1.0,-4.6,-6.2,23669*
O=C(c1ccc(=O)oc1)N1CCN(C(c2ccccc2)c2ccccc2)CC1,-4.2,-3.0,9.1,u,39.1*,23517*
CCCCNC(=O)CN1CCC2(O)CCCCC2C1c1ccccc1OC (stereo unspecified),-6.2,2.3,0.8,0.4,-5.8,3334
SMILES,BoNT F protease,Anthrax LF inh2,Mtb FBA inh,BoNT A protease,GDH-TPI counter,Bead autofluor
ONC(=Nc1ccc(Cl)cc1)c1ccc(Cl)cc1,-3.8,-8.3,-1.2,-1.0,1.9,24126*
O=C(NCc1ccco1)c1cc(-c2ccco2)on1,-1.9,-2.3,0.9,u,6.4,16474*
CCOC(=O)CNC(=O)c1sc(NC(=O)/C=C/c2ccccc2)nc1C,-0.3,3.2,5.0,-1.0,32.5*,4677
Cc1cccc(OCC(=O)Nc2nnc(S(=O)(=O)N3CCCCC3)s2)c1,-5.1,-0.2,-2.8,-0.1,0.5,5237
COC(=O)c1ccc(NC(=O)COc2ccccc2OC)cc1,-2.2,-3.9,-0.8,-0.4,-5.8,3066
COc1ccc(OC)c(/C=C/c2nc3ccccc3[nH]c2=O)c1,u,u,4.3,u,9.2,5926
O=C(Nc1ncc2c(n1)-c1ccccc1OC2)c1ccccc1Cl,-1.9,-6.0,113.4*,0.6,20.1,4574
COc1cc(N)c2ncccc2c1Cl,-16.6,1.6,46.4*,-0.6,12.3,3162
Cc1ccc(Oc2nnc(-c3ccccc3)c3ccccc23)cc1,6.4,-3.7,0.4,5.7,3.1,21278*
O=C(CSc1n[nH]c(-c2ccccn2)n1)Nc1ccccc1,1.3,4.6,-0.7,-0.5,3.1,u
Cc1ccc(NCCC(=O)c2ccc(Cl)cc2)cc1C,-6.5,-1.3,0.9,-1.0,0.0,24235*
CC1=NN2C(=N)/C(=C\c3cc(C)n(-c4ccc(C)cc4)c3C)C(=O)N=C2S1,u,28.9,0.8,u,6.4,3658
O=C(/C=C/[C@H]1O[C@@H](n2cnc3c(NC(=O)c4ccccc4)ncnc32)[C@H](O)[C@@H]1O)NCC1CCCO1 (stereo partly specified),5.7,-1.9,2.6,-0.6,x,4187
CCC(C(=O)Nc1ccc2c(c1)OCCO2)n1nnc2ccccc2c1=O (stereo unspecified),-6.7,1.7,-2.0,-1.3,-1.3,5227
COc1cccc(C(=O)N2CCCN(C)CC2)c1OC,37.3*,15.7,-1.1,3.8,-3.4,3084
Cc1nn(C)c(C)c1-c1c(C#N)c(N)nc2c1CCCCCC2,2.3,-2.4,46.5*,-0.3,16.4,4763
CCCCC(CCC(=O)Nc1nccs1)C(=O)O (stereo unspecified),-0.2,-2.5,-0.6,u,19.5,20150*
COc1ccccc1/C=C/C(=O)c1c2c(c(C)[nH]c1=O)CCCC2,5.3,-1.3,-1.8,u,27.9,21882*
Cn1c(=O)n(C)c2cc([N+](=O)[O-])c(N3CCN(C(=O)c4ccc(F)cc4)CC3)cc21,-5.4,4.8,-0.8,-0.2,6.1,4911
Cc1cc(C)c2c(n1)nn1c(N3CCN(Cc4ccccc4)CC3)cc(C)nc21,-5.5,-10.0,113.6*,-0.2,20.4,6669
Cc1cc(=O)n2nc(N3CCCC3C(=O)Nc3cccc(Cl)c3C)sc2n1 (stereo unspecified),19.3,-5.0,1.2,-3.4,2.4,20778*
CCOC(=O)C1C2C=CC3(CN(Cc4cccs4)C(=O)C13)O2 (stereo unspecified),5.3,3.5,4.9,0.6,4.3,2963
